An excerpt weighted towards active compounds, which were near 2.1% of everything screened.
BaF3 parental – reduces parental Ba/F3 cell viability, JAK2V617F counter-screen; inhibition, % at 5.6 µM; 220,000 tested, 1.1% active; CellTiter-Glo ATP luminescence;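 active means inhibition above a per-campaign cutoff, the mean inhibition of all tested compounds plus 3 SD, cut at about 27% in these data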;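 further: 0% = DMSO wells and 100% = JAK Inhibitor I control wells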
KLF5 inhibitor – inhibitors of KLF5 expression. DLD-1 KLF5 promoter-luciferase reporter, luminescence. inhibition, % at 5 µM. 290,000 tested, 0.23% active;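 active means inhibition above a per-plate limit of that plate's mean compound inhibition plus 3 SD, cut at about 60% in these data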;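 further: 0% = DMSO wells and 100% = LY294002 at 200 µM; higher means less KLF5 promoter-driven luciferase light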
IEC-6 cytotox – counter-screen for KLF5 inhibitors: cytotoxicity in IEC-6 cells; inhibition, % at 5 µM; IEC-6 cytotoxicity, luminescence viability; 290,000 tested, 0.78% active; in the data active means inhibition above about 22%;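 further: 0% = plate median of test compound wells and 100% = cytotoxic reference compound wells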
Ba/F3 V617F tox – reduce viability of Ba/F3 cells dependent on JAK2V617F; Ba/F3 EpoR-JAK2V617F viability, ATP luminescence; inhibition, % at 5.6 µM; 220,000 tested, 1.1% active;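 active means inhibition above the campaign mean plus 3 SD over all tested compounds, cut at about 24% in these data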;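 further: cytokine-independent growth of Ba/F3 cells driven by EpoR plus mutant JAK2; 0% = DMSO-treated cells and 100% = JAK inhibitor I control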
APP 5UTR inh – APP translation inhibition. 190,000 tested, 0.82% active. inhibition, % at 2 µM. SH-SY5Y APP 5'UTR-luciferase reporter, luminescence;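 active means inhibition above a set limit, derived from the sample mean plus 3 SD, cut at about 45% in these data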
aSyn 5UTR inh – 5' untranslated region of α-synuclein, MLPCN primary screen; alpha-synuclein 5'UTR reporter, inhibitor activity; 300,000 tested, 0.82% active; AID 1813; inhibition, % (tested at 7.5 µM); in the data active means inhibition above about 60%;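 further: H4 neuroglioblastoma cells stably carrying SNCA 5'UTR luciferase fusion; 0% = DMSO wells and 100% = positive control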
* = called active by the depositor; x = no result shown.

SMILES	BaF3 parental	KLF5 inhibitor	IEC-6 cytotox	Ba/F3 V617F tox	APP 5UTR inh	aSyn 5UTR inh
COc1cccc(Oc2ncnc(N)c2[N+](=O)[O-])c1	x	-22	4	x	x	-9
Cc1ccc(N=Nc2ccc(O)cc2)c(Br)c1	x	-106	7	x	x	-43
CCCCC(CCC(=O)Nc1ccn(-c2ccccc2)n1)C(=O)O (centres undefined)	63*	10	8	-3	x	-2
S=C(NCc1ccccc1)NCc1ccccn1	-2	3	0	-3	x	0
CC1(C)Cc2c(c(-c3ccccc3)nc(N3CCOCC3)c2C(N)=O)CO1	0	-8	-2	-4	66*	9
COc1cc(/C=C2/SC(=Nc3ccc(O)cc3)NC2=O)ccc1O	72*	36	13	75*	x	-23
CCCC(=O)NC(c1ccco1)c1cc(Cl)c2cccnc2c1O (centres undefined)	4	-17	5	7	4	40
Cc1cccc(SC2CCN(C(=O)C3CCC(=O)N(C4CC4)C3)CC2)c1 (centres undefined)	x	-16	-1	x	x	16
Cc1cccc(NC(=O)NNC(=O)c2cc3occc3[nH]2)c1C	x	-17	-3	x	x	-7
C#CCSc1nnc(-c2c[nH]c3ccccc23)n1C	48*	-25	-1	30*	-54	-34
COc1ccc(-c2cc(C(=O)N3CCOCC3)no2)cc1	x	-31	-1	x	x	73*
O=C(Nc1ccc(Oc2c(F)c(F)c(F)c(F)c2F)cc1)OC1CCN2Cc3ccccc3N=C12 (centres undefined)	-6	-11	0	-2	x	104*
Cc1ccc(Cl)cc1N1CCN(S(=O)(=O)c2cc3c(cc2C)NC(=O)CO3)CC1	x	-5	0	x	x	-14
Nc1nc(N2CCN(c3ccccn3)CC2)nc2ccccc12	x	-106	-1	x	x	-118
COc1ccc(C(=O)CSc2nnc(-c3ccco3)c(-c3ccco3)n2)cc1	3	-8	-24	3	67*	-36
O=C(Cc1ccccc1)NNC(=S)NC(=O)c1cccs1	-1	1	-1	-3	x	75*
CCOc1ccccc1NC(=O)Nc1ccc(CC#N)cc1	0	-17	0	-3	x	-23
O=C(Oc1c(-c2ccccc2)c(=O)n2c3c(cccc13)CC2)c1ccccc1	-7	0	-2	1	x	-24
Nc1nc(Nc2ccccc2)nc(N2CCOCC2)c1[N+](=O)[O-]	5	-11	-6	-1	58*	17
CCNc1nc(C)c2cc(Br)c(=O)n(CC)c2n1	4	13	15	-1	17	76*
COC(=O)COc1ccc(-n2cnnn2)cc1	1	-11	2	-4	-4	-10
Cc1cccc2c1-c1sc(C(=O)NCCCN3CCCC(C)C3)cc1CO2 (centres undefined)	x	-6	6	x	x	69*
Cc1cc2ccccn2c1C(=O)c1cccc([N+](=O)[O-])c1	4	-6	6	0	-10	16
Cc1cccc(C)c1NC(=O)CNC(=O)c1cn(-c2ccccc2)nc1-c1ccccc1	x	-33	4	x	x	17
C/C(=N\NC(=O)C(C)n1nc(C)c([N+](=O)[O-])c1C)c1ccccc1O (centres undefined)	8	-54	4	1	42	78*
SMILES	BaF3 parental	KLF5 inhibitor	IEC-6 cytotox	Ba/F3 V617F tox	APP 5UTR inh	aSyn 5UTR inh
Cc1ccc(S(=O)(=O)Nc2ccc(Br)cc2C(NCC(=O)O)c2ccccc2)cc1 (centres undefined)	-1	31	4	0	-11	30
Cc1cccnc1CNC(=O)C1CCC(=O)N(CCc2cccc(F)c2)C1 (centres undefined)	x	-55	3	x	x	-12
COc1ccc(-c2nn(-c3ccccc3)cc2/C=N/N=C(N)N)cc1OC	1	4	-4	0	-4	-20
O=C(c1ccccn1)N(Cc1ccco1)C1(C(=O)NC2CCCC2)CCCCC1	45*	18	0	6	9	-18
Cc1cccc(C)c1OCc1cc(C(=O)N(Cc2c(C)nn(C)c2C)C2CC2)no1	x	-38	3	x	x	22
C/C(=N\NC(=O)c1ccccc1O)c1ccc(NC(=O)Cc2ccccc2)cc1	x	-112	3	x	x	-71
C(=C\c1ccc2ccccc2n1)/c1ccccc1	2	-108	5	0	-176	67*
COc1ccccc1-n1nnnc1SCC(=O)Nc1cc(C)on1	2	11	6	-1	-4	13
CS(=O)(=O)N1CCc2cc(C(=O)N3CCCC3)ccc21	4	-27	-6	-1	-13	9

Source: PubChem BioAssay
